Rows were chosen to be rich in hits. Some 19% of all compounds tested hit in one or more screens of this group.
TDP1 cell CPT: DT40-hTDP1 cell growth loss with CPT. chicken DT40 Tdp1-/-;hTDP1 cells + 20 nM CPT, ATP luminescence, 48 h. Potency, µM (top dose mostly 46.2 µM), for the others: at the highest dose activity change, negative = growth inhibition, usual class: inhibitors. hit rate 12% among 420,000. AID 686979; also: potency is read from the fitted curve at half-maximal effect; nearly all actives have a fitted effect of over 55% in size
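Cell growth measured by CellTiter-Glo luminescence after a minimum 48 h, 37 C compound exposure with 20 nM CPT in Tdp1-knockout DT40 cells stably expressing hTDP1, seeded 400/well; qHTS titration format.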
uPA generation: inhibitors of cell surface uPA generation; Potency, µM (doses to about 38.3 µM), inactives show at the highest dose activity change, negative = inhibition, most hits filed as inhibitors; hit rate 0.31% among 330,000; AID 540303; cell surface uPA generation assay, qHTS; active = well fitted inhibition curve with a large enough effect; inconclusive = small, poorly fitted or top-dose-only effect; inactive = no such curve, though single readings can be large or run the other way; tested in mouse RAW 264.7 cells; also: potency is read from the fitted curve at half-maximal effect; nearly all actives have a fitted effect of over 55% in size
HT1080 IDH1KD tx: toxicity to HT-1080 IDH1 knockdown cells (counter line) | hit rate 2% among 360,000 | HT-1080 IDH1 knockdown viability, ATP luminescence, 48 h | AID 686971 | Potency, µM (titrated, usually from 46.1 µM), for the others: top-dose activity, negative = toxicity, usual class: cytotoxic;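 also: potency is read from the fitted curve at half-maximal effect; 0% = DMSO wells and -100% = cell-free medium wells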
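IDH1KD HT-1080 cells, 750/well, RPMI + 5% FBS; compound pinned after 2 h settling; 48 h, 37 °C; CellTiter-Glo luminescence; % activity normalised to DMSO and no-cell wells; curves fitted, classed by r2 and efficacy.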
HT1080NT lethal: kills 2HG-producing HT-1080-NT fibrosarcoma cells. HT-1080-NT fibrosarcoma viability, CellTiter-Glo ATP luminescence, 48 h. Potency, µM (highest dose often 46.1 µM), for inactives: top-dose activity, negative = less viability, hits mostly cytotoxic. hit rate 1.6% among 360,000;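 also: NT is the 2HG producing partner of a matched IDH1 knockdown line; potency is read from the fitted curve at half-maximal effect; 0% = DMSO-treated cells and -100% = media-only wells without cells; nearly all actives have a fitted effect of over 55% in size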
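Luminescent CellTiter-Glo readout after 48 hours of compound exposure at 37 degrees C defined viability of HT-1080-NT cells. Activity was normalized to DMSO wells and cell-free media wells; concentration-response curves were fitted and assigned curve classes.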
IL1B secr inh: inhibitors of inflammasome signaling (IL-1 beta secretion). THP-1 LPS/ATP IL-1B secretion, AlphaLISA, 16 h; active compounds read low. activity change, % at 57.5 µM. hit rate 4.7% among 360,000. AID 743279; in the data active = activity change below about -50%; inconclusive = mostly about -30% to -49%
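THP-1 cells pretreated 1 hr with compounds (up to 57.5 uM final), then stimulated with LPS (250 ng/mL final) plus ATP (1.25 mM final); secreted IL-1B measured by AlphaLISA after 16 hr, decreased signal indicating inhibition.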
DT40 TDP1 no CPT: qHTS for Inhibitors of human tyrosyl-DNA phosphodiesterase 1 (TDP1): qHTS in cells in absence of CPT; DT40 Tdp1-/- hTDP1 cells, no CPT, ATP luminescence, 48 h; Potency, µM (doses to about 46.2 µM), without a hit: at the highest dose activity change, negative = growth inhibition, most hits filed as inhibitors; hit rate 15% among 420,000; AID 686978, 2013; also: potency is read from the fitted curve at half-maximal effect; nearly all actives have a fitted effect of over 55% in size
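Growth of hTDP1-complemented DT40 Tdp1-knockout cells is measured by ATP luminescence after at least 48 hr compound exposure at 37 °C, with DMSO substituting for the 20 nM CPT used in the parallel screen.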
Starred values were filed as active, the others as inactive; ? = inconclusive; · = no result given. Unless noted, calls follow the shape of the dose curve; as a rule, active = well fitted curve in the direction sought with a large enough effect; inconclusive = small, poorly fitted or top-dose-only effect, or another doubt; inactive = no such curve, though single readings can be large; an effect the other way counts as inactive or inconclusive. Unless noted, % is scaled to controls: 0 for no effect and ±100 for the full control effect.

SMILES	TDP1 cell CPT	uPA generation	HT1080 IDH1KD tx	HT1080NT lethal	IL1B secr inh	DT40 TDP1 no CPT
O=C(COc1ccccc1Cl)N1CCN(c2ccc([N+](=O)[O-])c(N3CCOCC3)c2)CC1	?	4%	-21%	-18%	-9	16µM*
CCOc1ccc(/C=N/NC(=O)c2cc3c(OC)cccc3[nH]2)cc1	18µM*	-6%	?	?	?	23µM*
COC(=O)C1=C(C)N(Cc2ccccc2)C(=NCc2cccc(C(F)(F)F)c2)N[C@H]1c1cccc(F)c1	6.5µM*	?	?	?	-104*	6.5µM*
CCC(=O)N(NC1=NS(=O)(=O)c2ccccc21)S(=O)(=O)c1ccc(C)cc1	5%	2%	2%	15%	1	-3%
CC(=O)c1ccc(NC(=O)COc2ccccc2-c2nc(-c3cccc(C)c3)no2)cc1	-3%	·	·	·	·	-19%
COc1ccc(-c2cc(=O)oc3cc(OCC(=O)NCC4CCC(C(=O)O)CC4)ccc23)cc1 (configuration not stated)	2%	16%	-5%	-1%	-1	-1%
COCCNC(=S)N(Cc1cccs1)Cc1cc2cccc(C)c2[nH]c1=O	-15%	-6%	-15%	-18%	-56*	?
COc1cc(C(=O)N2CCN(c3cc(Cl)ccc3Cl)CC2)cc(OC)c1OC	0.52µM*	?	0.65µM*	1.3µM*	66	0.41µM*
CC[C@@]1(C(=O)OC)N[C@H](CN(C)C(=O)Nc2ccc(F)cc2)[C@@H]2C(=O)N(Cc3ccccc3)C(=O)[C@@H]21	-27%	10%	-2%	-6%	-5	-23%
COc1ccccc1N1CCN(C(=O)C(C)N(c2ccc(C)cc2)S(C)(=O)=O)CC1 (configuration not stated)	?	-6%	-1%	1%	23	?
COc1ccc(N2CCN(C(=O)c3cc(-c4ccc(C)c(F)c4)on3)CC2)cc1	-4%	·	·	·	·	0%
CCCCSCc1nc2nc(Cl)c(Cl)nc2[nH]1	16µM*	·	?	?	-1	18µM*
Cc1ccc(NC(=O)c2c(O)c3ccccc3n(C)c2=O)nc1	?	1%	0%	1%	28	21µM*
Cc1cc2nc3n(c2cc1C)CCCN3	5%	-13%	-2%	4%	20	?
COCCCNCCCCOc1c(Cl)cc(C)cc1Br	?	0%	-20%	?	-18	?
Cc1ccc(S(=O)(=O)N(C)CC(=O)Nc2ccccc2)cc1	-13%	-1%	-4%	2%	-13	-21%
Cc1ccc(NS(=O)(=O)c2ccc3c(c2)[C@H]2C=CC[C@H]2[C@@H](c2ccc(F)cc2)N3)cc1C	8.2µM*	·	·	·	·	5.2µM*
O=C1CC(c2ccccc2)Cc2[nH]c(=O)c(-c3nc(-c4ccc(Cl)c(Cl)c4)cs3)cc21 (configuration not stated)	3.3µM*	·	·	·	·	2.3µM*
O=C(CC1CCCC1)NCCS(=O)(=O)N1CCN(c2ccccc2F)CC1	?	-5%	-14%	-11%	13	?
CCOC(=O)Cc1nnc(NC(=O)c2ccccc2OC)s1	-3%	-7%	2%	17%	-14	-20%
N/C(=N\C(=S)Nc1ccc2c(c1)OCO2)c1ccccc1	?	·	-12%	-19%	7	?
CCn1ncc(CN2CCC(C(=O)Nc3cccc(-c4cccc(F)c4)c3)CC2)c1C	?	4%	?	-3%	-8	6.5µM*
COc1ccc(NC(=O)CCc2nnc3n(Cc4ccccc4Cl)c(=O)c4ccccc4n23)cc1	3.3µM*	·	·	·	·	3.3µM*
CCCSc1nc2sc3c(c2c(=O)n1-c1ccc(C)cc1)CCCC3	?	·	·	·	·	9.2µM*
CN1CCN(c2ccc(NC(=O)c3cccs3)cc2)CC1	-2%	-3%	-1%	0%	-12	-5%
SMILES	TDP1 cell CPT	uPA generation	HT1080 IDH1KD tx	HT1080NT lethal	IL1B secr inh	DT40 TDP1 no CPT
O=C(N/N=C/c1ccc(Cl)cc1)c1cc(-c2cccnc2)nc2ccccc12	?	-11%	?	?	43	7.3µM*
O=C(N/N=C/c1ccc2c(c1)OCO2)c1cc(-c2ccccc2Cl)nc2ccccc12	2%	16%	10%	-1%	24	-7%
COc1ccc(C(=O)Nc2ccccn2)cc1S(=O)(=O)N1CCOCC1	20%	-11%	-1%	-1%	20	14%
COc1ccc2nc(/N=C\N(C)C)sc2c1	-13%	0%	9%	13%	-6	-2%
Cc1cccc(NC(=O)CN(C)C(C)C(=O)Nc2ccc(S(=O)(=O)N3CCCC3)cc2)c1C (configuration not stated)	?	-2%	1%	3%	-2	?
N#C/C(=N\Nc1ccc(Cl)cc1)C(=O)c1ccsc1	16µM*	-5%	?	?	·	23µM*
COc1ccccc1C(=O)Nc1nc(-c2ccc(S(=O)(=O)N3CCOCC3)cc2)cs1	2.6µM*	-12%	?	?	?	2.3µM*
Cn1nc(C(=O)Nc2cc(F)ccc2F)c2c1-c1ccccc1SC2	-25%	·	·	·	·	?
OC(c1ccccc1)(c1nc(-c2ccc3ccccc3c2)cs1)C(F)(F)F (configuration not stated)	21µM*	·	?	?	-15	?
O=C(Nc1ccc2c(c1)OCO2)C1Cc2c(-c3ccccc3Oc3ccccc3)ccnc2O1 (configuration not stated)	?	·	?	?	-22	?
CCN(Cc1nc2ccccc2c(=O)[nH]1)C(=O)c1cc2c(s1)CCCCC2	15µM*	12%	2%	3%	43	?
CC1CCN(c2cc(N3CCOCC3)c([N+](=O)[O-])cc2F)CC1	-11%	-1%	-2%	-17%	13	?
CC(C)(C)c1ccc(C(=O)Cn2cnnc2C#N)cc1	21µM*	-1%	?	?	-6	16µM*
COc1cccc(Nc2ncc3nc(-c4cn(C)c5ccccc45)c(=O)n(C[C@H]4CCCO4)c3n2)c1	-4%	·	·	·	·	14%
CC(C)C[C@H]1CN(CCCC[C@H]2CNC(=O)C(=O)N2CC2CCCCC2)C(=O)C(=O)N1CC1CCCCC1	?	·	1%	14%	-20	?

Screening results: PubChem, National Center for Advancing Translational Sciences (NCATS)
